Where “and” joins values, the source holds several entries; their conditions need not be identical. Equal entries are not always repeated. Results filed as inconclusive are left out. More than one record can exist for a structure, and the calls need not agree. Calls of active or inactive are those of the source. The calls were made as follows: active = hit-call score of the fitted dose curve at least 0.9, where 1 is the maximum; inconclusive = response in the unintended direction; inactive = score below 0.9.
Biological target: Glucocorticoid receptor (Homo sapiens) (UniProt P04150)
Experiment: ATG_GR_TRANS: Attagene TRANS-FACTORIAL HepG2 Assay for human Glucocorticoid Receptor (GR) (AID 2282978);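 also: activators score as hits since higher reporter transcript over DMSO is fitted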
Conditions: HepG2 Attagene TRANS GR reporter, mRNA transcription
Description: ATG_TRANS is a cell-based, multiplexed-readout assay that uses HepG2, a human liver cell line, with measurements taken at 24 hours after chemical dosing in a 24-well plate.ATG_GR_TRANS is one of 30 assay component(s) measured or calculated from the ATG_TRANS assay. It is designed to make measurements of mRNA induction, a form of inducible reporter, as detected with fluorescence intensity signals by Reverse transcription polymerase chain reaction (RT-PCR) and Capillary electrophoresis technology.Data from the assay component ATG_GR_TRANS was analyzed into 1 assay endpoint. This assay endpoint, ATG_GR_TRANS, was analyzed in the positive analysis fitting direction relative to DMSO as the negative control and baseline of activity. Using a type of inducible reporter, measures of mRNA for gain-of-signal activity can be used to understand the reporter gene at the transcription factor-level as they relate to the gene NR3C1. Furthermore, this assay endpoint can be referred to as a primary readout, because this assay has produced multiple assay endpoints where this one serves a reporter gene function. To generalize the intended target to other relatable targets, this assay endpoint is annotated to the nuclear receptor intended target family, where the subfamily is steroidal.
Human liver HepG2 cells are transiently transfected with multiple reporter transcription units (MRTUs) in 6-well plates using FuGene 6 reagent (Roche; 3 ml FuGene/1 mg DNA). The MRTU constructs are regulated by a cis-regulating element (promoter). […] A major difference between the CIS and TRANS system is that in CIS activities of endogenous TFs are measured, whereas the TRANS assay evaluates changes in activities of exogenous, chimeric NR-Gal4 proteins. […] At the end of 24 hour incubation, total RNA was isolated using TriZol reagent (Invitrogen). The isolated RNA is then reverse-transcribed using oligo(dT) primer and Mo-MLV reverse transcriptase (Invitrogen) with DNAse I (Ambion) treatment for 30 min. The one-tenth of the produced cDNA was amplified by PCR using Taq DNA polymerase (Invitrogen) and two reporter sequence-specific primers. The PCR products were fluorescently labeled by primer extension with 6-arboxyfluorescein (6-FAM) 5'-labeled reporter sequence-specific primer (2 min at 95 C, 20 s at 68 C and 10 min at 72 C) and these products were digested with 5U of HpaI (New England Biolabs) for 2h at 37 C. The fragments were purified using Qiaquick PCR columns (Qiagen), analyzed on an ABI 3130xL genetic analyzer (Applied Biosystems) with peak positions identified by using a set of X-rhodamine (ROX)-labeled MapMarker1000 molecular weight standards (BioVentures). The raw capillary electrophoresis data was processed using Attagraph software (Attagene).

Glucocorticoid receptor (Homo sapiens), sequence (P04150 whole entry, looked up): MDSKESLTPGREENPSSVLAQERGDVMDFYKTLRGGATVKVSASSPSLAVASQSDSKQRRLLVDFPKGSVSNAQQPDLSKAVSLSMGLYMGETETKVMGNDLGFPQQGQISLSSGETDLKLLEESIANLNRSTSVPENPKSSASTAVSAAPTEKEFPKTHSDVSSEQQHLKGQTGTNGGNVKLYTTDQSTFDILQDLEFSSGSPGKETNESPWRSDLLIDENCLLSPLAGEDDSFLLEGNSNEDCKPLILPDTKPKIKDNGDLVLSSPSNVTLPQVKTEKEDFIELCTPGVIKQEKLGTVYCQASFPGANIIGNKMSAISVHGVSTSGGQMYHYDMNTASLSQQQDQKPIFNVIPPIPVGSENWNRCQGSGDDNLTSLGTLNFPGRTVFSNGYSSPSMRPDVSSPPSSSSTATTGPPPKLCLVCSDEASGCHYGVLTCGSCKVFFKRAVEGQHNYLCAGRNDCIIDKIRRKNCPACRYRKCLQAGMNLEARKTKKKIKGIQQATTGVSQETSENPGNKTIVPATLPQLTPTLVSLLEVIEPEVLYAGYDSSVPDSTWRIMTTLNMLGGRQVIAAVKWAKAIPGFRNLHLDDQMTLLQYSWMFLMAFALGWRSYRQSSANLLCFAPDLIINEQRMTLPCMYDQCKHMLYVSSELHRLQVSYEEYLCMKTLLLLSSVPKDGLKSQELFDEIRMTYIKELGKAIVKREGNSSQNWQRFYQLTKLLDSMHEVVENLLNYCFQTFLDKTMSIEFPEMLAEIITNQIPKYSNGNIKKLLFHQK

SMILES	outcome	AC50
CCN(CC)CCOc1ccc(C(=C(Cl)c2ccccc2)c2ccccc2)cc1	inactive	
NC(=Nc1ccccc1)Nc1ccccc1	inactive	
NCCOCCOCCN	inactive	
CCCCCCC(CCCCCCCCCCC(=O)OCC(COC(C)=O)OC(C)=O)OC(C)=O (stereo not given)	inactive	
CCCCOC(=O)CCCCC(=O)OCCCC		155 µM (active)
C=CCc1ccc(OC)c(OC)c1	inactive	
CCCCCCCCCCCCCCCCO	inactive	
Cc1ccc(-c2cc(C(F)(F)F)nn2-c2ccc(S(N)(=O)=O)cc2)cc1	inactive	
CC(COCC(C)OC(=O)c1ccccc1)OC(=O)c1ccccc1 (stereo not given)	inactive	
COC(=O)[C@H]1[C@H]2C[C@@H]3c4[nH]c5cc(OC)ccc5c4CCN3C[C@H]2C[C@@H](OC(=O)c2cc(OC)c(OC)c(OC)c2)[C@@H]1OC	inactive	
CCc1nc(N)nc(N)c1-c1ccc(Cl)cc1	inactive	
CC(=O)[C@@]1(O)CC[C@H]2[C@@H]3CCC4=CC(=O)CC[C@]4(C)[C@H]3CC[C@@]21C	inactive	6.26 µM (active) and 14.8 µM (active) and 1.58 µM (active)
O=C(O)CN(CC(=O)O)CC(=O)O	inactive	
CCCCC(CC)CO (stereo not given)	inactive	
O=C1c2c(O)cccc2Cc2cccc(O)c21	inactive	
CC(=O)S[C@H](C(=O)N[C@H]1Cc2ccccc2[C@H]2CCC[C@@H](C(=O)O)N2C1=O)C(C)C	inactive	
CCCCc1nc2cccnc2n1Cc1ccc(-c2ccccc2-c2nnn[nH]2)cc1	inactive	
COC(=O)CCCC(=O)OC	inactive	
C#CC(O)C(CC)CCCC (stereo not given)	inactive	
Cc1cc(Cc2ccc(N)c(C)c2)ccc1N	inactive	

SMILES	outcome	AC50
CCOCCOCCO	inactive	
CCCCCCCCCCCCCCOS(=O)(=O)O	inactive	
C=CCCCCCCCCCCCC	inactive	
O=C(Oc1ccccc1)c1cccc(C(=O)Oc2ccccc2)c1	inactive	
CCCCC(CC)COP(=O)(OCC(CC)CCCC)OCC(CC)CCCC (stereo not given)	inactive	
Cn1cnc2c1c(=O)[nH]c(=O)n2C	inactive	
CN(C)C(=O)NC1(c2ccccc2)CCN(CC[C@@]2(c3ccc(F)c(F)c3)CN(C(=O)c3ccccc3)CCO2)CC1	inactive	
CN(C)CCCN1c2ccccc2Sc2ccc(Cl)cc21	inactive	
CS(=O)(=O)c1ccc([C@@H](C[C@H]2CCC(=O)C2)C(=O)Nc2cnccn2)cc1Cl	inactive	
O=C1O[C@H]([C@H](O)CO)C(O)=C1O	inactive	
CC1(C)C(=O)NC(=O)N1CO	inactive	
O=C1NC(=O)C(c2ccccc2)(c2ccccc2)N1	inactive	
CCCCCCC(C=O)=Cc1ccccc1	inactive	
CC(N)=O	inactive	
OCC(CO)n1cnc(-c2ccc(F)cc2)c1-c1ccnc(Oc2ccccc2)n1	inactive	
CCc1cc(C2=C(C(=O)O)N(c3ccccc3C(F)(F)F)S(=O)(=O)c3ccccc32)cc2c1OCO2	inactive	
O=C1CCCCC1	inactive	
CC(C)OC(=O)C(C)(C)Oc1ccc(C(=O)c2ccc(Cl)cc2)cc1	inactive	
S=c1[nH]c2ccccc2s1	inactive	
